In PubChem BioAssay AID590 (National Center for Advancing Translational Sciences (NCATS), 2007):
Hit rate of the full screen: of about 59,000 compounds, about 6,500 (11%) were called active. Not shown: some 15% with an inconclusive outcome. This is one part of a sample in which actives are shown more often than they occur. Cut-off read from the data, not from the text of the source: active = max dye-equivalent concentration above about 10 nM; inconclusive = mostly about 1.1 nM to 9.6 nM; inactive = weaker than that. More than one record can exist for a structure, and the calls need not agree.

Assay: qHTS Assay for Spectroscopic Profiling in A350 Spectral Region
Conditions: Compound autofluorescence, 340/450 nm, Alexa 350 dye-equivalents; stronger effect = higher value
Text: NIH Molecular Libraries Screening Centers Network [MLSCN]
NIH Chemical Genomics Center [NCGC]
Occasionally, the artifactual effect may originate from the compounds own spectral or other biophysical properties which generally tend to track its assay concentration. Pre-screening/profiling the library with respect to the compounds spectral properties should help one exclude false positives early on. While the most informative fluorescent profiling data set is obtained by performing a full excitation and emission scan of each well by using a monochromator-based plate reader, such an approach is practical only on a very limited scale as scanning each well requires long time. An alternative approach, applied here, is to perform plate reader scans using selected excitation and emission wavelength pairs to generate a multidimensional relational database that correlates compound concentration and the respective relative fluorescence intensity at a given wavelength set. A standard curve of Alexa 350 (A 350) present on each plate as six-point concentration series, was used to compute a normalized fluorescence response, termed dye-equivalent concentration, for each compound at each concentration.
NCGC Assay Protocol Summary:
100 mM Tris buffer, pH 8.0
The wells in columns 1 through 4 of a Kalypsys polypropylene 1536-well compound plate were filled with standard solutions of fluorophore corresponding to the spectral region of interest. Solutions of A 350 were placed in the following wells: I1, J1: 3 mM, I2, J2: 300 uM, I3, J3: 30 uM, I4, J4: zero (DMSO), K1, L1: 3 uM, K2, L2: […], K3, L3: 300 nM, K4, L4: zero (DMSO).
Six uL of buffer were dispensed to 1536-well Greiner black plates. Compounds and dye standards (23 nL) were transferred via Kalypsys PinTool. The plates were incubated for 15 min at room temperature, and then read on ViewLux (Perkin-Elmer) High-throughput CCD imager using 340 nm and 450 nm excitation and emission filter set.
Keywords: NIH Roadmap, MLSCN, MLI, MLSMR, qHTS, NCGC, A350, A-350, Fluorescent Profiling.

Row | Structure (SMILES) | max dye-equivalent concentration | outcome
1 | CC(C)(O)[C@H]1[C@H]2OC(=O)[C@@H]1[C@]1(O)C[C@H]3O[C@]34C(=O)O[C@H]2[C@]14C | inactive | 
2 | O=C1C2CCN(CC2)C1(CO)CO | inactive | 
3 | O=C(O)C(=O)Cc1ccc2c(c1)OCO2 | inactive | 
4 | COC(=O)COc1cc(C)cc2oc(=O)c3c(c12)CCCC3 | inactive | 
5 | O=C(Nc1cccc(F)c1)N1CC[C@@]2(CCCN(C(=O)Oc3ccccc3)C2)C1 | inactive | 
6 | CC(C)CCC1(CCN)C(=O)NC(=O)NC1=O | inactive | 
7 | CC(=O)O[C@H]1CC[C@@]2(C)[C@@H](CC[C@H]3[C@H]2CC(=O)[C@]2(C)[C@@H]3C[C@@H](N3CC3)[C@H]2C(C)=O)C1 | inactive | 
8 | C[C@@]12CC[C@H]3[C@@H](CC[C@]4(O)C[C@H](O)CC[C@@]34C=O)[C@]1(O)CC[C@@H]2C1=CC(=O)OC1 | inactive | 
9 | N[C@H](C(=O)O)c1cc(=O)[nH]o1 | inactive | 
10 | CCOC(=O)c1c(-c2ccccc2)oc2ccc(OC(=O)N(C)C)cc12 | 53 nM (active) | 
11 | CCN1c2nc3c(C)cccn3c(=O)c2CC2(C(=O)N(C)C(=O)N(C)C2=O)C1C (stereo unspecified) | 38 nM (active) | 
12 | c1csc(CN2CCCC3(CCNCC3)C2)n1 | inactive | 
13 | NCCc1ccc(S(=O)(=O)F)cc1 | inactive | 
14 | CCOC(=O)c1c(N)n(Cc2ccccc2)c2nc3ccccc3nc12 | 1500 nM (active) | 
15 | CS(=N)(=O)CC[C@H](N)P(=O)(O)O (stereo partly specified) | inactive | 
16 | CC[C@]1(O)C(=O)OCc2c1cc1n(c2=O)Cc2cc3ccccc3nc2-1 | 2600 nM (active) | 
17 | Cc1ccc(Cn2nnnc2CN2CCC(n3nnc4ccccc43)CC2)cc1 | inactive | 
18 | CN1[C@@H]2CC[C@H]1CC(OC(=O)c1cc(Cl)cc(Cl)c1)C2 (stereo partly specified) | inactive | 
19 | NC[C@H](O)c1ccc(O)cc1 | inactive | 
20 | O=C(c1cc2nc(-c3ccccc3)cc(-c3ccccc3)n2n1)N1CCC2(CC1)OCCO2 | 48 nM (active) | 
21 | Cc1cccc(-n2c(C)nc3cc(C(=O)N4CCC5(CC4)OCCO5)ccc32)c1 | inactive | 
22 | C[C@]12CC[C@H](O)C[C@@H]1CC[C@H]1[C@H]2CC[C@]2(C)C(=O)CC[C@@H]12 | 64 nM (active) | inactive
23 | O=C(c1cc(-c2ccncc2)nc2ccccc12)N1CCC2(CC1)OCCO2 | inactive | 
24 | CN1CCN(C(=O)O[C@@H]2c3nccnc3C(=O)N2c2ccc(Cl)cn2)CC1 | inactive | 
25 | C/C(CCc1c[nH]c2ccccc12)=N\O | 16 nM (active) | 

Row | Structure (SMILES) | max dye-equivalent concentration | outcome
26 | NC(=O)c1ccc(OC[C@H](O)CN2CC=C(c3ccc(F)cc3)CC2)cc1 | inactive | 
27 | Cc1ccc(S(=O)(=O)O[C@H]2CN3CCC2CC3)cc1 | inactive | 
28 | CC(=O)c1c(O)c(C)c(O)c(Cc2c(O)c3c(c(C(=O)/C=C\c4ccccc4)c2O)OC(C)(C)C=C3)c1O | inactive | 
29 | C[C@@]12CC[C@H](O)C[C@@H]1CC[C@@H]1[C@@H]2CC[C@@]2(C)[C@@H](C3=CC(=O)OC3)[C@H](O)C[C@]12O | inactive | 
30 | C[C@H]1CC[C@@]2(NC1)O[C@@H]1C[C@H]3[C@@H]4CC=C5C[C@@H](O)CC[C@]5(C)[C@@H]4CC[C@]3(C)[C@@H]1[C@@H]2C | inactive | 
31 | CC[C@@](O)(C(=O)O)c1cc2n(c(=O)c1CO)Cc1cc3ccccc3nc1-2 | 920 nM (active) | 
32 | C=CCN1C(=O)C2(C(C(=O)OCC)=C(N)Oc3c2c(=O)oc2ccccc32)c2ccccc21 (stereo unspecified) | inactive | 
33 | C[N+]1(C)C2CC(OC(=O)C(CO)c3ccccc3)CC1[C@@H]1O[C@H]21 (stereo partly specified) | inactive | 
34 | CCCCCCN=C(CC)c1c(O)n(CCCC)c(=O)[nH]c1=O | inactive | 
35 | C[C@]12CC[C@H](O)CC1=CC[C@@H]1[C@H]2CC[C@]2(C)C(=O)CC[C@H]12 | inactive | 
36 | c1ccc(CN2CC[C@@]3(CCCNC3)C2)cc1 | 13 nM (active) | 
37 | CC[N+]1(C)CCCC(OC(=O)C(O)(c2ccccc2)c2ccccc2)C1 (stereo unspecified) | inactive | 
38 | CSC1=NP(=S)(SC)N(C)c2nc3n(c21)CCC3 (stereo unspecified) | 26 nM (active) | 
39 | CC1=CC(=O)C2=C(C)C[C@H](O)[C@@H]3[C@@H](OC(=O)[C@H]3C)[C@H]12 | inactive | 
40 | CC(C)(O)/C=C\C(=O)[C@](C)(O)[C@H]1[C@H](O)C[C@]2(C)[C@@H]3CC=C4[C@@H](C=C(O)C(=O)C4(C)C)[C@]3(C)C(=O)C[C@@]12C | inactive | 
41 | NCCc1c[nH]c2ccc(O)cc12 | inactive | 
42 | c1ccc2c(c1)[I+]c1ccccc1-2 | inactive | 
43 | NCC[Se][Se]CCN | inactive | 
44 | CCN1C[C@]2(C)CC[C@H](O)[C@@]34[C@@H]5CC6[C@@H](OC)C[C@@](O)([C@@H]5[C@@H]6O)[C@H](C[C@@H]23)[C@H]14 | inactive | 
45 | N[C@@H](Cc1c[nH]c2ccccc12)c1nnc(SCc2c(F)cccc2Cl)o1 | inactive | 
46 | c1csc(CN2CC3(CCNCC3)C2)n1 | inactive | 
47 | CCN(CC)CCn1ncc2c(N)ncnc21 | inactive | 
48 | C[C@H](Br)C(=O)N[C@H](CO)C(=O)O | inactive | 
49 | COc1cc(C[C@H](C)N)c(OC)cc1I | inactive | 
50 | c1ccc(N2CC[C@@]3(CCCNC3)C2)nc1 | inactive | 
